Sampled rows, rich in hits. Any-hit rate of the full collection: about 2.8%.
HTT ATP protect: qHTS Multiplex Assay to Identify Dual Action Probes in a Cell Model of Huntington: Cytoprotection (ATP) | PC12 HTT-Q103 induced, cytoprotection, ATP luminescence, 40 h | Potency, µM (titrated, usually from 56.4 µM), most hits filed as activators | 0.14% of 230,000 active | AID 1471, 2008; further: nearly all actives have a fitted effect of over 45% in size
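Rat PC12, Q103 Htt exon1-GFP fusion, ecdysone promoter; tebufenozide inducer 100 nM final; compound titration; qHTS, 1500 cells/well; ATPlite luminescent read.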
TGFb SMAD3 inh: qHTS for Inhibitors of TGF-b; HepG2 CAGA-GFP TGF-b/SMAD3 reporter, GFP fluorescence, 18 h; TGF-beta stimulated, 500 pg/mL final; Potency, µM (doses to about 46.1 µM), hits mostly inhibitors; 1.2% of 410,000 active; further: nearly all actives have a fitted effect of over 65% in size
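Using HEPG2 CAGA-GFP reporter cells at 1000 cells/well, we pinned test compounds, stimulated with recombinant TGF-beta (500 pg/mL final) and measured total well GFP after 18 h.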
ATXN viability: Viability Counterscreen for Primary qHTS for Inhibitors of ATXN expression. S2 cells (HEK-293 line with an ATXN2-luciferase reporter) viability, CellTiter-Fluor protease fluorescence, 24 h. 0.49% of 400,000 active. AID 651635, 2014. Potency, µM (titrated, usually from 56.7 µM), most hits filed as cytotoxic; further: nearly all actives have a fitted effect of over 40% in size
HepG2 tox: qHTS for Inhibitors of TGF-b: Cytotox Counterscreen; HepG2 CAGA-GFP viability, ATP luminescence, 18 h; Potency, µM (series often up to 46.1 µM), usual class: cytotoxic; 0.76% of 410,000 active
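CellTiter-Glo luminescence gave cytotoxicity after 18 hours at 37 degrees C. The cells were HepG2 CAGA-GFP in 1% FBS DMEM, stimulated with 500 pg/mL TGF-beta after compound addition. %Activity was normalised to no-cell wells (complete cell-killing) and DMSO (no toxicity), and curves were fitted and classified.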
HTT aggregate: qHTS Multiplex Assay to Identify Dual Action Probes in a Cell Model of Huntington: Aggregate Formation (GFP); PC12 HttQ103-GFP aggregates, Acumen cytometry, 40 h; Potency, µM (top dose mostly 46.1 µM), hits mostly inhibitors; 1.1% of 220,000 active; further: nearly all actives have a fitted effect of over 60% in size
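PC12/HTTQ103-GFP, ecdysone-inducible; teb 100 nM; cpd qHTS titration; GFP aggregates read on laser cytometer, Ex 488/Em 500-530 nm.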
ATXN2 expr inh: Primary qHTS for Inhibitors of ATXN expression; HEK-293 ATXN2-luciferase reporter, luminescence, 24 h; Potency, µM (doses to about 57 µM), hits mostly inhibitors; 0.72% of 360,000 active; AID 1745845, 2022; further: nearly all actives have a fitted effect of over 55% in size
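ATXN2-luciferase reporter cells (luciferase flanked by upstream and downstream ATXN2 gene portions) were treated 24 h at 37 °C with compounds at up to 57 uM. SteadyGlo luminescence gave expression; GF-AFC fluorescence gave viability.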
Of the large screens only hits and unclear results are named; the others gave an inactive call; ! = a repeat was not active. The call rests on the fitted dose curve; in most records, active means well fitted curve in the direction sought with a large enough effect; inconclusive means small, poorly fitted or top-dose-only effect, or another doubt; inactive means no such curve, though single readings can be large; an effect the other way counts as inactive or inconclusive.

Oc1ccc(C(c2nnnn2C2CCCCC2)N2CCOCC2)cc1 (stereo unspecified)	HTT aggregate 2.8µM (no result: HTT ATP protect)
CC(=O)N1CCc2c(sc(NC(=O)C3CC3)c2-c2nc3ccccc3s2)C1	TGFb SMAD3 inh inconclusive, ATXN viability inconclusive, HTT aggregate inconclusive, ATXN2 expr inh 32µM
O=C(CCOc1ccccc1)N(Cc1cccnc1)c1nc2c(Cl)cccc2s1	TGFb SMAD3 inh inconclusive, HepG2 tox 12.6µM (no result: HTT ATP protect, ATXN viability, HTT aggregate, ATXN2 expr inh)
O=C1NC(=O)[C@@H](c2cn3c4c(cccc24)CCC3)[C@H]1c1c[nH]c2ccccc12	none (no result: HTT ATP protect, TGFb SMAD3 inh, ATXN viability, HepG2 tox, HTT aggregate)
CN1/C(=C\C=[N+](C)c2ccccc2)C(C)(C)c2ccccc21	ATXN viability 11µM, HTT aggregate 6.3µM, ATXN2 expr inh 7.1µM
Cc1cccc2cc(-c3ccccc3)c(-c3ccccc3)c[n+]12	TGFb SMAD3 inh inconclusive, ATXN viability inconclusive, HTT aggregate 18µM, ATXN2 expr inh inconclusive (no result: HTT ATP protect)
CCCOc1ccc(C(=O)NNC(=S)NC(=O)CC)cc1	HTT aggregate inconclusive, ATXN2 expr inh 28µM (no result: ATXN viability)
CS(=O)(=O)c1ccccc1C(=O)Nc1ccccc1Cc1ccccc1	none (no result: HTT ATP protect, HTT aggregate)
COc1cccc(CN2C(=O)NC(C)(C3CCN(Cc4cc(Cl)ccc4O)CC3)C2=O)c1OC (stereo unspecified)	none (no result: HTT ATP protect, TGFb SMAD3 inh, HepG2 tox, HTT aggregate, ATXN2 expr inh)
CCCCCCCCCC[n+]1cccc(Br)c1	TGFb SMAD3 inh inconclusive (no result: HTT ATP protect, ATXN viability, HTT aggregate, ATXN2 expr inh)
O=c1cc(C(F)(F)F)nc(SC/C=C/c2ccccc2)[nH]1	TGFb SMAD3 inh 14.1µM (no result: HTT ATP protect, HTT aggregate, ATXN2 expr inh)
Cc1ccc(S(=O)(=O)N2CCC(c3nnc(-c4cccc(C)c4)o3)CC2)cc1	TGFb SMAD3 inh inconclusive, ATXN viability 7.94µM, ATXN2 expr inh 5.62µM (no result: HTT ATP protect, HTT aggregate)
Cc1ccc(Cl)cc1NC(=S)NCCCSC1CCCCC1	TGFb SMAD3 inh 11µM, HTT aggregate 22µM
CCCCc1cc2c(cn1)=C(OC(=O)c1cccs1)C(C)(OC(=O)CC)C(=O)C=2 (stereo unspecified)	none (no result: TGFb SMAD3 inh, ATXN viability, HepG2 tox, HTT aggregate, ATXN2 expr inh)
Clc1ccc(CN2CCc3c([nH]c4ccccc34)C2)cc1Cl	TGFb SMAD3 inh 18µM, ATXN viability inconclusive (no result: HTT ATP protect, HTT aggregate, ATXN2 expr inh)
CCOc1cc(CNc2ccc(O)cc2)cc(Cl)c1OCc1ccccc1	TGFb SMAD3 inh inconclusive, ATXN viability 22µM, ATXN2 expr inh 32µM (no result: HTT ATP protect, HTT aggregate)
O=C(Nc1ccc2c(c1)OCO2)Nc1ccc2c(c1)OCO2	none (no result: HTT ATP protect, HTT aggregate)
Cc1sc2ncnc(NCCc3ccc(S(N)(=O)=O)cc3)c2c1C	HTT aggregate 0.708µM, ATXN2 expr inh inconclusive
Cc1ccc(S(=O)(=O)CCC(=O)OCC(=O)c2cc(C)ccc2C)cc1	none (no result: HTT ATP protect, HTT aggregate)
Cc1o[nH]c(=O)c1CCC(N)C(=O)O (stereo unspecified)	none (no result: TGFb SMAD3 inh, ATXN viability, HepG2 tox, HTT aggregate, ATXN2 expr inh)
CC(C)c1nc(CN(C)C(=O)N[C@H](C(=O)N[C@@H](Cc2ccccc2)C[C@H](O)[C@H](Cc2ccccc2)NC(=O)OCc2cncs2)C(C)C)cs1	ATXN viability inconclusive, ATXN2 expr inh 27µM! (no result: TGFb SMAD3 inh, HepG2 tox, HTT aggregate)
COc1ccccc1CCNc1ncnc2sc(C(=O)N3CCCN(C=O)CC3)c(C)c12	none (no result: HTT ATP protect, TGFb SMAD3 inh, HepG2 tox, HTT aggregate, ATXN2 expr inh)
Cc1cccc2sc(N(Cc3cccnc3)C(=O)CCS(=O)(=O)c3ccccc3)nc12	TGFb SMAD3 inh 11.2µM, HepG2 tox 20µM (no result: HTT ATP protect, ATXN viability, HTT aggregate, ATXN2 expr inh)
C=CCNC(=S)NNC(=O)c1ccc(OCCC)cc1	HTT aggregate inconclusive
Nc1cccc2nsnc12	none
C[C@H](CCCC(C)(C)O)[C@H]1CC[C@H]2[C@@H]3CC=C4C[C@@H](O)CC[C@]4(C)[C@H]3CC[C@]12C	none (no result: TGFb SMAD3 inh, ATXN viability, HepG2 tox, ATXN2 expr inh)
CC(OCc1ccccc1)C(NC(=O)OC(C)(C)C)C(=O)NC1COC2CC(n3cc(F)c(=O)[nH]c3=O)OC12 (stereo unspecified)	none (no result: HTT ATP protect, ATXN viability, HTT aggregate, ATXN2 expr inh)
